Laboratory results from paper PMC10726135, “HNF4α isoforms regulate the circadian balance between carbohydrate and lipid metabolism in the liver”.
Whole data set: some 18,000 sequences, median “log2 normalized intensity” near 0.36, cut for the highest 2% near 7.3. For the sample, the highest values were picked, then their nearest neighbours and some sequences at random.

Each sequence was assayed against T1, HNF4alpha8 (COS-7 nuclear extract) (Homo sapiens, UniProt P41235-5 1-452) (assay: protein-binding microarray; COS-7 nuclear extract on double-stranded Agilent 4x180k PBM; binding buffer, salt, pH and temperature not given in the material; high values mean tight binding). Details: chain copies: 2; label: 3' end of strand 1 on the slide; dsDNA, one strand shown.
T1 sequence: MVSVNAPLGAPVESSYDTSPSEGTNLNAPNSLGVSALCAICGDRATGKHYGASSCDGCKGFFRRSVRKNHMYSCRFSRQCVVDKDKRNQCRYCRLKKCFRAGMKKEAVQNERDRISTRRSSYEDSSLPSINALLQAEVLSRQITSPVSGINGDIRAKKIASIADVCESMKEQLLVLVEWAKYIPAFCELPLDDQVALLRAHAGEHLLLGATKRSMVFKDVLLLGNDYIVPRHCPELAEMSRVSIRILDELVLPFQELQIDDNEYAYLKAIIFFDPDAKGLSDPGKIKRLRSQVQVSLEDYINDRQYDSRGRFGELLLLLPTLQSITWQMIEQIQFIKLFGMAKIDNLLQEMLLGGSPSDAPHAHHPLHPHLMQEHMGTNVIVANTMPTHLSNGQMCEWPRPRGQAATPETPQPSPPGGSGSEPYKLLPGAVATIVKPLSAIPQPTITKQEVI
Procedure, shortened: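 Double-stranded oligonucleotides of ~60 nt, representing ~44,000 test sequences in quadruplicate, made up a custom Agilent SurePrint G3 4x180k array. Nuclear extracts from COS-7 cells transiently transfected by CaPO4 with a human HNF4α isoform expression vector were applied, and bound HNF4α was imaged at 2-µm resolution on an Agilent G2565CA scanner. Binding signal refers to the background-corrected, normalized gProcessedSignal output of Agilent software.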

Sequence	binding signal [log2 normalized intensity]
TTACTCATGTGGTCCTAAGACTAACCTTTGGCCTAGGGAGATTAGAGTATCGGTCGA	4.06
TCTTTTCTAAGACATAACACAGGTGACCTTGCCTAGGGAGATTAGAGTATCGGTCGA	4.48
AGCTGCCCTTTGCACATGCCCCTCCCAGGGGCCTAGGGAGATTAGAGTATCGGTCGA	2.81
GTGTGGGACTTTGGTCTGCTGAGTCTCATGGCCTAGGGAGATTAGAGTATCGGTCGA	2.52
AGATTCTGCAAACCTATTAATATATTCATAGCCTAGGGAGATTAGAGTATCGGTCGA	-0.929
AACAAAGGTCGGTGGTATGTGTGTGCTTTAGCCTAGGGAGATTAGAGTATCGGTCGA	2.2
GTGGACTTTGTCCTGTGGGCTGTAAAAATCGCCTAGGGAGATTAGAGTATCGGTCGA	5.73
GCTCTCCGTGGACTTTGCCCCCTACAGTTTGCCTAGGGAGATTAGAGTATCGGTCGA	10.5
TCTCTGGCTTGATCCCTGAACTTTGCTCCCGCCTAGGGAGATTAGAGTATCGGTCGA	8.76
GAGGCTCAGACCTGACCTTTGGATTCCCAGGCCTAGGGAGATTAGAGTATCGGTCGA	7.11
GCGGCATTCCTGTCAAAATCTGATCTTTCCGCCTAGGGAGATTAGAGTATCGGTCGA	1.47
GAGTCTGTTGTCTAACATTTTTGACCTTCAGCCTAGGGAGATTAGAGTATCGGTCGA	4.68
GGAGGAGACTTTGACCTCTGCTAGGTTTGGGCCTAGGGAGATTAGAGTATCGGTCGA	5.5
AAAGCCACCCCTTTCTCCTCTCTTTCCATAGCCTAGGGAGATTAGAGTATCGGTCGA	0.633
CCATTTATAAGAAACTGCTCCTGCTTGGGAGCCTAGGGAGATTAGAGTATCGGTCGA	-0.881
GAATCAATGCCTGATTCCAAAGTCCACTTTGCCTAGGGAGATTAGAGTATCGGTCGA	7.71
AGTCAATCCCGTGGACTTTGCCTGCCCATCGCCTAGGGAGATTAGAGTATCGGTCGA	5.08
AGATCATCCTGCAGTTCCTGATCTTTGACCGCCTAGGGAGATTAGAGTATCGGTCGA	7.84
TTCAAAGGACAGACTTTGGACCTGGCCCTCGCCTAGGGAGATTAGAGTATCGGTCGA	6.56
CAAGTTGCAGGGATGGACTTTAATCTCCAAGCCTAGGGAGATTAGAGTATCGGTCGA	5.83
CTCACCAGTGGGCCCAGAGCACAACCTTTGGCCTAGGGAGATTAGAGTATCGGTCGA	1.42

Sequence	binding signal [log2 normalized intensity]
TAGTTAGAGTCACTGATAAGTCTGCTTGCCGCCTAGGGAGATTAGAGTATCGGTCGA	-0.858
CTTTTTGACCTTGCAGTGGCAAGGCAAAAGGCCTAGGGAGATTAGAGTATCGGTCGA	2.28
GGAATGTCTGACCAACCTGTCCAAAGGTCAGCCTAGGGAGATTAGAGTATCGGTCGA	8.5
TTGCCAGTTCCCATTTGCGCTGGTTTTATGGCCTAGGGAGATTAGAGTATCGGTCGA	1.65
GTGACTTGAAAGGGACTTAGAATCGAATTGGCCTAGGGAGATTAGAGTATCGGTCGA	-0.0805
CTGCTGGTTTTTGTCAAAGATAGTTGTAGTGCCTAGGGAGATTAGAGTATCGGTCGA	1.62
CTCCTGTTTGTATTCCTTGTCCTTGACCCTGCCTAGGGAGATTAGAGTATCGGTCGA	4.96
TGAGACTTTCCTGTTGGGGAGCAAAGGTTAGCCTAGGGAGATTAGAGTATCGGTCGA	6.1
TGCACTTTACGTAAGATAAGGTGAACATACGCCTAGGGAGATTAGAGTATCGGTCGA	1.09
TTTGTCAAATGCTTCCAAGAATTTAAGAGAGCCTAGGGAGATTAGAGTATCGGTCGA	-0.862
GATAAGCGTATTTCAACCTTTGATCTATAAGCCTAGGGAGATTAGAGTATCGGTCGA	6.82
CTCCACTTGGGTATCAGATAGTCCAATGTCGCCTAGGGAGATTAGAGTATCGGTCGA	2.52
GAAACCCTAAACCTGCAAACCTTTGACCTTGCCTAGGGAGATTAGAGTATCGGTCGA	5.96
TCCTTTTCTTTCACATACAAAATTTACTTTGCCTAGGGAGATTAGAGTATCGGTCGA	1.75
ATGACCCAAACTTCACAAAAATGAGTGCAAGCCTAGGGAGATTAGAGTATCGGTCGA	-0.806
CGGGTATGTGGGGCGTGTGTTAGACTTTGGGCCTAGGGAGATTAGAGTATCGGTCGA	4.91
GTGAGTGTGTTGGCAAGAGATCTGCAGGGTGCCTAGGGAGATTAGAGTATCGGTCGA	1.02
AAGCAAACAAAACACGGACTTTGAAGCTCCGCCTAGGGAGATTAGAGTATCGGTCGA	3
TATTTAGACTCAGCATGTCTTCTGACCTTTGCCTAGGGAGATTAGAGTATCGGTCGA	7.33
TTTATTAGGGGTCAGCAAAGAACTCCCCAGGCCTAGGGAGATTAGAGTATCGGTCGA	2.41
GACCTTTGACCTTTATACCTGTACGTTACTGCCTAGGGAGATTAGAGTATCGGTCGA	7.64
